# Measured values reported in PubChem BioAssay AID463173 (ICCB-Longwood Screening Facility, Harvard Medical School, 2010).
# Out of some 52,000 compounds screened, about 4,300 (8.3%) were called active. The full list was thinned out, with actives kept by preference. Unmarked numbers belong to inactive results. Rule as the data show it: active = survival mostly below about 52% (no sharp cut-off); inactive = mostly above about 56%.
# System: DeltatarO mutant
# Assay: S. aureus survival, RN4220 and DeltatarO strains – OD600, teichoic acid synthesis inhibitors, primary screen (AID 463173)
# Settings: S. aureus RN4220 wild type/DeltatarO growth, OD600, 18 h, stronger effect = lower value, screened at 18.75 µg/mL (by protocol)
row,Structure (SMILES),survival
1,Cc1ccc(C)c(NC(=O)CSc2nnc3[nH]c(=O)cc(-c4ccccc4)n23)c1,105%
2,COc1ccc(-c2noc(C3CC(=O)N(c4cc(C)cc(C)c4)C3)n2)cc1 (stereo unspecified),91%
3,CCCCCSc1nc2sc3c(c2c(=O)n1-c1ccc(OC)cc1)CCN(C(C)=O)C3,-18% (active)
4,COCCN1C(=O)c2[nH]nc(-c3ccccc3O)c2C1c1ccc(Cl)c(Cl)c1 (stereo unspecified),3% (active)
5,CCOC(=O)c1ccc(NC(=O)C2CCN(S(=O)(=O)Cc3ccccc3)CC2)cc1,66%
6,CCOc1ccc(N2CC(NC(=O)C3CCCCC3)CC2=O)cc1 (stereo unspecified),75%
7,CCOC(=O)c1noc2nc(C)n(CC(=O)Nc3cccc(OC)c3)c(=O)c12,108%
8,O=C(NC1CCCC1)C(c1ccccc1)N(Cc1ccc2c(c1)OCO2)C(=O)c1ccco1 (stereo unspecified),73%
9,O=C(CSc1nc(-c2cccs2)nc2cc(=O)[nH]n12)Nc1ccccc1F,47% (active)
10,CCc1ccc(CN(Cc2ccco2)C(=O)c2ccc(OC)cc2)cc1,52% (active)
11,COc1cccc(CNC(=O)c2cc3c(=O)oc4ccc(C)cc4c3s2)c1,73%
12,O=C(NCc1ccccc1)c1cccc(Nc2nc3ccccc3n3nnnc23)c1,71%
13,CCOc1ccc(C(=O)N(Cc2nc(-c3cccc(C)c3)no2)C(C)C)cc1,0% (active)
14,CCC(=O)Nc1ccccc1-c1nc2ccccc2n(CC(=O)Nc2ccc(C)c(C)c2)c1=O,47%
15,CCOC(=O)c1cc2oc(C)cc2n1CC(=O)NC1CC1,86%
16,COC(=O)c1ccc(Cl)cc1NC(=O)N1CCC(CN2CCCC2)CC1,84%
17,CCOC(=O)c1c(NC(=O)c2cc(CC(C)C)on2)sc(C(C)=O)c1C,54% (active)
18,Cn1c(=O)nc2n(-c3ccc(Br)cc3)c3cccc(Cl)c3cc-2c1=O,80%
19,COc1ccc2sc(N(Cc3cccnc3)C(=O)c3ccco3)nc2c1,-2% (active)
20,CCOc1ccc(NC(=O)Cn2c(=O)c(CNc3ccc(CC)cc3)cc3cc4c(cc32)OCO4)cc1,47% (active)
21,CCC(=O)C1=C(c2ccccc2)N(C(=O)CC)n2c(nnc2C2CCCCC2)S1,55%
22,Cc1c(Cl)cccc1NC(=O)c1cccc(NC(=O)N2CCSc3ncccc32)c1,80%

row,Structure (SMILES),survival
1,Cc1nn2c(=O)cc(COC(=O)c3cccc(NC(=O)c4ccc(C(C)(C)C)cc4)c3)nc2s1,85%
2,COC(=O)c1ccc(NC(=O)CC2C(=O)N(c3ccc(Cl)cc3)C(=O)N2Cc2cccs2)cc1 (stereo unspecified),102%
3,CC(C)COc1ccc(C(=O)N2CCC(c3nc4ccccc4s3)CC2)cc1,17% (active)
4,COc1ccc(F)cc1S(=O)(=O)Nc1cccc(-c2ccc(N3CCC(C)CC3)nn2)c1,109%
5,CCN(CCCNC(=O)c1cc2cc3cc(OC)ccc3nc2s1)c1cccc(C)c1,46% (active)
6,Cn1c(C(=O)NCc2ccc(F)cc2)cc2cc(S(=O)(=O)N3CCCCC3)ccc21,126%
7,Cc1ccc(-n2nc(C)c(C(=O)NCCCN3CCN(c4cccc(Cl)c4)CC3)c2-n2cccc2)cc1,0% (active)
8,Cc1ccc(C2C=C(c3ccc(Cl)cc3)Nc3nc(NC(=O)c4ccco4)nn32)cc1 (stereo unspecified),67%
9,COCCCNC(=O)c1ccc2nc(Cc3ccc(OC)cc3)oc2c1,69%
10,Cc1ccc(NC(=O)NCc2ccc3c(c2)CCN3C(=O)c2ccccc2)c(Cl)c1,82%
11,Cc1ccc(CN(Cc2cccn2-c2nnc(N3CCCC3=O)s2)C(=O)Nc2cc(C)cc(C)c2)cc1,123%
12,CCOc1ccccc1NC(=O)c1c(NC(=O)c2ccccc2C)sc2c1CCC(C)C2 (stereo unspecified),65%
13,Cc1ccc(S(=O)(=O)c2nc(-c3ccco3)oc2SC(C)C)cc1,47%
14,CCc1cccc(C)c1NC(=O)CN1C(=O)c2c(c3ccccc3n2C)C1c1ccc(OC)cc1 (stereo unspecified),83%
15,CCc1ccccc1NC(=O)N1CC(CC)Oc2ccc(Cl)cc21 (stereo unspecified),44%
16,O=C(Nc1cccc(C(=O)OCc2cc(=O)n3nc(C4CC4)sc3n2)c1)c1ccc(F)cc1,70%
17,Cc1csc2nc(-c3cccc(NC(=O)C(C)C)c3)cn12,73%
18,CCOc1ccc(NC(=O)CC2C(=O)N(c3cccc(C)c3)C(=O)N2Cc2cccnc2)cc1 (stereo unspecified),55%
19,CCC(=O)N1CCc2cc(S(=O)(=O)NC(Cc3ccccc3)C(=O)Nc3ccc(C)cc3)ccc21 (stereo unspecified),64%
20,O=C(CSc1nc(-c2cccc(F)c2)[nH]c1-c1ccccc1)Nc1ccc2c(c1)OCO2,32% (active)
21,Cc1nc(C)c(-c2ccc(SCC(=O)Nc3ccc(C)c(F)c3)nn2)s1,93%
22,O=C1CCc2cc(S(=O)(=O)NC(C(=O)Nc3ccc(F)cc3)c3ccccc3)ccc2N1 (stereo unspecified),100%

row,Structure (SMILES),survival
1,CCOC(=O)C1=C(CN2CCCCC2)NC(=O)NC1c1ccc(OC)cc1 (stereo unspecified),84%
2,CCOc1ccc(NC(=O)c2cc3c(C)nn(-c4ccccc4)c3s2)cc1,75%
3,CSc1ccc(CCNC(=O)C(C)n2nc(C)c3c(C)n(-c4ccccc4)nc3c2=O)cc1 (stereo unspecified),46% (active)
4,Cc1ccc(-n2ncc3c(Nc4ccc(Oc5ccccc5)cc4)ncnc32)cc1,68%
5,CCc1nc2c(cnn2-c2ccccc2)c(=O)n1-c1ccc(Br)cc1,86%
6,Cc1cc(OCCn2c(C3CC(=O)N(Cc4ccc(F)cc4)C3)nc3ccccc32)ccc1Cl (stereo unspecified),1% (active)
7,Cc1nc(-c2ccc(F)cc2)sc1CCNC(=O)c1ccc(OC(C)C)cc1,67%
8,COC(=O)c1c(NC(=O)/C=C/c2ccc(OC)cc2)sc2c1CCC2,102%
9,CCOC(=O)C1CCN(c2c(C(=O)c3ccc(OCC)cc3)cnc3ccc(OC)cc23)CC1,37%
10,COc1cccc(-n2c(=O)c3sc4ccccc4c3n(CC(=O)Nc3ccc(F)cc3F)c2=O)c1,64%
11,CCN(CC)C(=O)Cn1c(=O)n(Cc2ccc(C(=O)NCCc3ccc(OC)c(OC)c3)cc2)c(=O)c2ccccc21,104%
12,CC(C)=CCC(C)(C)C1OCCN1C(=O)Nc1ccccc1 (stereo unspecified),95%
13,Cc1ccc(C)c(Nc2nnc(-c3ccc(C)c(S(=O)(=O)N4CCCCC4)c3)c3ccccc23)c1,119%
14,CCN(Cc1ccccc1)C(=O)C1CCN(S(=O)(=O)c2ccc3c(c2)CCCN3C(C)=O)CC1,80%
15,CCOC(=O)c1c(-c2ccccc2)oc2ccc(NS(=O)(=O)c3ccc(C(C)C)cc3)cc12,70%
16,Cc1ccccc1NC(=O)c1c(NC(=O)c2ccccc2F)sc2c1CCC(C)C2 (stereo unspecified),63%
17,O=C(NC12CC3CC(CC(C3)C1)C2)c1cncc(O)c1,90%
18,c1ccc(NCc2ccncc2)cc1,83%
19,Cc1cccc(-c2nc(S(=O)(=O)c3ccc(Cl)cc3)c(N3CCCCCC3)o2)c1,46% (active)
20,c1nc(N2CCCC2)c2c3c(sc2n1)CCC3,70%
21,CCc1ccc(NC(=O)CNC(=O)Cn2c(C)cc3ccccc3c2=O)cc1,114%
22,CCOc1cc(C2c3c(-c4ccccc4O)n[nH]c3C(=O)N2CCc2ccccc2)ccc1O (stereo unspecified),29% (active)
